Measured values from paper PMC7819943, “Rice protein-binding microarrays: a tool to detect cis-acting elements near promoter regions in rice”.
Over roughly 35,000 sequences, “fluorescence intensity (a.u.)” has its median near 10,000; the highest 2% begin near 52,000. The full list was thinned out, with the highest values kept by preference.

Each sequence was assayed against T1, OsWOX13 (Oryza sativa, UniProt Q5QMM3 1-267) (assay: protein-binding microarray (RPBM); PBS, 2% BSA, 51.3 ng/ul salmon testes DNA, 50 uM zinc acetate, 200 nM TF, 25 C, 1 h; high values mean tight binding). Settings: protein: recombinant; tags: N-terminal polyhistidine and DsRed monomer fusion (pET32a); label: CyDye5-dUTP incorporated in the synthesized complementary strand; 3' TTTTT single-stranded linker to array surface; dsDNA, one strand shown.
T1 sequence: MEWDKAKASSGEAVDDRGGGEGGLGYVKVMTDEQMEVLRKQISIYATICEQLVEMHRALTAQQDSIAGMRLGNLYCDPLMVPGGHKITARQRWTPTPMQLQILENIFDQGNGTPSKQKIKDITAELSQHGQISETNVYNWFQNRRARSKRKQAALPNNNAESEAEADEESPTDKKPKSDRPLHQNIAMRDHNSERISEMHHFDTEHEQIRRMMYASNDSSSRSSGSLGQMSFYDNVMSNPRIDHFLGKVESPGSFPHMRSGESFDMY
Procedure, shortened: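 The binding signal is fluorescence intensity per array feature (arbitrary units). Readings came from an Axon 4000B scanner after a washed, 2% BSA-blocked, double-stranded custom Agilent array had been incubated for 1 h at 25 °C with 200 nM protein and 50 µM zinc acetate. The protein was a Ni–NTA-purified transcription factor fused N-terminally to polyhistidine and DsRed, expressed in E. coli BL21-CodonPlus.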
In the case of “ACACAATCATTTATACAAAGCATATAATGGGCCTGTTCGGCGGAGTCACCTAGTGCAG”, the binding signal is reported as 6100 fluorescence intensity (a.u.).
With “TCTGTATGGTCTACTTGTTTGATTGATTGATAATTTTACACGGAGTCACCTAGTGCAG” the binding signal was 22300 fluorescence intensity (a.u.).
With “ATGATGATTGACTTATGTGAATATATTGTCTATATATGCACGGAGTCACCTAGTGCAG” the binding signal was 60300 fluorescence intensity (a.u.).
For “AATTGACAAAGATGAAACACATGTGGACTGGACTACTCGACGGAGTCACCTAGTGCAG”, the binding signal was 3660 fluorescence intensity (a.u.).
In the case of “GTAATTAATTAACATTGCAATTAAGCACATAAGTTAATCACGGAGTCACCTAGTGCAG”, the binding signal is reported as 27000 fluorescence intensity (a.u.).
For “TCACCTTGATTTCAATCATTGGACAAGTGTCCTAGAAAGTCGGAGTCACCTAGTGCAG”, the binding signal was 55300 fluorescence intensity (a.u.).
With “GTTTAAAGAAATTGATGAAAGAAAAGCTTCATTGTTGGCTCGGAGTCACCTAGTGCAG” the binding signal was 6180 fluorescence intensity (a.u.).
With “AGTTACTAATTGATTCAGATGCATGGCAGTATAATTGTCTCGGAGTCACCTAGTGCAG” the binding signal was 44900 fluorescence intensity (a.u.).
With “TCTGGGTGATTTGTTGCAAAAGAATATTTTAATTCACTGCCGGAGTCACCTAGTGCAG” the binding signal was 14000 fluorescence intensity (a.u.).
For “AGCCTAATTAATCCGTCATTAGCAAATATTTACTGTAGCACGGAGTCACCTAGTGCAG”, the binding signal was 28400 fluorescence intensity (a.u.).
In the case of “ACCCTTTCAATCATCCTCCTCCAGCAGAGCAAGCAGCCAACGGAGTCACCTAGTGCAG”, the binding signal is reported as 11000 fluorescence intensity (a.u.).
“TGGTCAGATAGCTAGATTGATATCCCTCTCTCTCTCTCACCGGAGTCACCTAGTGCAG” was tested, and the binding signal was 13900 fluorescence intensity (a.u.).
“ATTTGATTTGATCACAACACATTAGCTTGGTTGCTCCATGCGGAGTCACCTAGTGCAG” was tested, and the binding signal was 41800 fluorescence intensity (a.u.).
In the case of “AAAATATATAATTATTATTTATTTTATTATGACATGATATCGGAGTCACCTAGTGCAG”, the binding signal is reported as 17400 fluorescence intensity (a.u.).
For “GTCATTTTAATTGCAAATGCTTTTATATGTTGTTTCTTTCCGGAGTCACCTAGTGCAG”, the binding signal was 6630 fluorescence intensity (a.u.).
With “TATGATTTATAAATTAATGGATTTAAAGTTTTAAGTTAATCGGAGTCACCTAGTGCAG” the binding signal was 43900 fluorescence intensity (a.u.).
In the case of “CAAAATTATCTAATTGATGACTATTTCTAAATACACATCACGGAGTCACCTAGTGCAG”, the binding signal is reported as 41800 fluorescence intensity (a.u.).
With “CATGATTAGCCATAAGTGCTACAGTAACCCACATGTGCTACGGAGTCACCTAGTGCAG” the binding signal was 34300 fluorescence intensity (a.u.).
“TCTAAATTTAACTTGCATCACATTAGTTCTGGAAAGAGCACGGAGTCACCTAGTGCAG” was tested, and the binding signal was 12200 fluorescence intensity (a.u.).
In the case of “ACTAATCTGATTGTGTCACTTGTGCGATTGATGGAGTTCACGGAGTCACCTAGTGCAG”, the binding signal is reported as 23900 fluorescence intensity (a.u.).
“TTTTGATTGAAGACACACCTATTGTCGCGAATACTGCTAACGGAGTCACCTAGTGCAG” was tested, and the binding signal was 40500 fluorescence intensity (a.u.).
In the case of “CCACGCCAATTAGCATCCCACGTTTCGCCTTTGATTGTGGCGGAGTCACCTAGTGCAG”, the binding signal is reported as 10600 fluorescence intensity (a.u.).
“ATTAATAATGTATAATTTATTTTAGTGGTATTAATGTTGTCGGAGTCACCTAGTGCAG” was tested, and the binding signal was 22400 fluorescence intensity (a.u.).
In the case of “ATATTTAATTATTATTTTAATAAAACTAATTTGGTAATGTCGGAGTCACCTAGTGCAG”, the binding signal is reported as 25700 fluorescence intensity (a.u.).
With “CTATAATTTGTAGATGATGTAGTATAATTATATTTAATCACGGAGTCACCTAGTGCAG” the binding signal was 37300 fluorescence intensity (a.u.).
With “TGTTACATATAATGAAATTAATTTGGTATTGTAGATGTTGCGGAGTCACCTAGTGCAG” the binding signal was 13600 fluorescence intensity (a.u.).
“TATAATTTAAATTTAACTAAATTAATGGTATTACAGATGTCGGAGTCACCTAGTGCAG” was tested, and the binding signal was 58500 fluorescence intensity (a.u.).
With “TCATTAATTAATTAATTACAGTGGTAGATGATGATGTAGTCGGAGTCACCTAGTGCAG” the binding signal was 64000 fluorescence intensity (a.u.).
“CATTATAGATTAATACATTTTGGGATGGAGGGAGTACTCACGGAGTCACCTAGTGCAG” was tested, and the binding signal was 3200 fluorescence intensity (a.u.).
With “GACAGGATTATCACCTATTTGTCAACAGTTCACCAGGAGCCGGAGTCACCTAGTGCAG” the binding signal was 3360 fluorescence intensity (a.u.).
For “ATTTAACGTCATTTATAAACATATACTAGATACTAGTAATCGGAGTCACCTAGTGCAG”, the binding signal was 3890 fluorescence intensity (a.u.).
With “GTCAACTGGAAATTGAAATTCAGCCAAAATTAGTGATCAGCGGAGTCACCTAGTGCAG” the binding signal was 4850 fluorescence intensity (a.u.).
With “GTAGCAAATTTACAAATTTGCAGGGCTAGCTGTTGCGGTGCGGAGTCACCTAGTGCAG” the binding signal was 11100 fluorescence intensity (a.u.).
With “AAGCATCAATTCGTTGCCTGATTAGTACAACACTGTTGTGCGGAGTCACCTAGTGCAG” the binding signal was 5420 fluorescence intensity (a.u.).
“CTAATCCCAGATTGCTAGTGATTAGCACGTAGATACATAGCGGAGTCACCTAGTGCAG” was tested, and the binding signal was 21700 fluorescence intensity (a.u.).
“GCCCTTGATTTCTGACTAGATTTGTGTTATTCTACTTACACGGAGTCACCTAGTGCAG” was tested, and the binding signal was 27200 fluorescence intensity (a.u.).
For “ATTTCTGATTGGTGAGATGGGTGATTCGGTAGGCCATTGGCGGAGTCACCTAGTGCAG”, the binding signal was 40100 fluorescence intensity (a.u.).
With “TGTTTGCGATTGATTTGTACTACACAGTGGGTGCTTCTCCCGGAGTCACCTAGTGCAG” the binding signal was 35300 fluorescence intensity (a.u.).
“ATATAAATATTAGTAATCAATTGAGGGAACATTTGATTTGCGGAGTCACCTAGTGCAG” was tested, and the binding signal was 11300 fluorescence intensity (a.u.).
With “GTTTGATTGTTTTCTAGTGTACTACACTTCCCTAGAACGTCGGAGTCACCTAGTGCAG” the binding signal was 55000 fluorescence intensity (a.u.).
For “CAACTTGATTAGTAGTAGTACTAGTTTGATTTTGTCCTGGCGGAGTCACCTAGTGCAG”, the binding signal was 54200 fluorescence intensity (a.u.).
With “CTAATTAGTTTTGGTTAGTACTTATAATTTTGTCCTAATGCGGAGTCACCTAGTGCAG” the binding signal was 15700 fluorescence intensity (a.u.).
For “CATTTACTAATTTGTTTGCTTGATTGTCCTGGCGAAATTGCGGAGTCACCTAGTGCAG”, the binding signal was 40000 fluorescence intensity (a.u.).
“TCCAGTCCAATCAGCCCACCATAATTTGGGCCGGAATAAGCGGAGTCACCTAGTGCAG” was tested, and the binding signal was 17600 fluorescence intensity (a.u.).
For “CGGTAGTGATTGATTCGGATGATTTCACCAGTAGGATTGGCGGAGTCACCTAGTGCAG”, the binding signal was 65300 fluorescence intensity (a.u.).
For “AGAGGGTGGGGACATGGGGATTGATTTCACCTGTAGGATTCGGAGTCACCTAGTGCAG”, the binding signal was 3430 fluorescence intensity (a.u.).
In the case of “CAATAATTGAGTGATTTGGCCCAGTCCAGGAACTAGTAAGCGGAGTCACCTAGTGCAG”, the binding signal is reported as 56100 fluorescence intensity (a.u.).
